TEAD-YAP inh – TEAD-YAP interaction inhibition; HEK-TIYL cells, TEAD-Gal4/YAP UAS-luciferase luminescence; inhibition, % at 9.12 µM; 640,000 compounds, 1.4% hits; AID 1259422; in the data active means inhibition above about 32%;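 further: 0% = median of test compound wells and 100% = reference inhibitor wells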
GPR151 ag – activates the human receptor GPR151; activation, % at 11.2 µM; 650,000 compounds, 1% hits; PathHunter beta-arrestin GPR151 cells, luminescence; Q8TDV0; in the data active means activation above about 4.9%;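 further: 0% = median of compound wells and 100% = cells with positive control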
FBW7 act – human FBW7 E3 ligase activation, primary screen. Q969H0. AlphaScreen FBW7–phospho-cyclin E peptide binding, activator screen. normalized activity (activation), % at 26.1 µM. 650,000 compounds, 0.13% hits; in the data active means normalized activity above about 1.9%;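 further: purified mutant Fbw7 with reduced substrate affinity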
Target sequence (Q969H0 whole entry, looked up): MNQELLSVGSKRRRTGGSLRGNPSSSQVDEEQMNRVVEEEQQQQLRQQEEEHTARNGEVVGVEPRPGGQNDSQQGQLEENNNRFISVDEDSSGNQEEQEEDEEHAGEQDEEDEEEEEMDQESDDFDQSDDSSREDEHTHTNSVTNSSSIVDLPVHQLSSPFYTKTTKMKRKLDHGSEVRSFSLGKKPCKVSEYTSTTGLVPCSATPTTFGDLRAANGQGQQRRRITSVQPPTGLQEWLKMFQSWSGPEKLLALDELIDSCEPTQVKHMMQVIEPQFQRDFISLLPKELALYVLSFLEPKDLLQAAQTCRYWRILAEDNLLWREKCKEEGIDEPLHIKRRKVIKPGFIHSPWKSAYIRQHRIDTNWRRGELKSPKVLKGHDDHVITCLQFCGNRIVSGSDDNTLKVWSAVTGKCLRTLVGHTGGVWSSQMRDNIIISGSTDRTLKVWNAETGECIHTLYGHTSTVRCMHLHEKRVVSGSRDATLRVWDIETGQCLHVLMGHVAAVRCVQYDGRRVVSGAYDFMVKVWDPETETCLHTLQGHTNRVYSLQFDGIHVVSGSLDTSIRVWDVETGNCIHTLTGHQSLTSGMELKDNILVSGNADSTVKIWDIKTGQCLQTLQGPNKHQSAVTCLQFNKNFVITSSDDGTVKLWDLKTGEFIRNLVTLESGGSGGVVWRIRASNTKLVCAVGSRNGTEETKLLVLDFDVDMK
MITF inh – inhibitors of human MITF; 650,000 compounds, 0.91% hits; inhibition, % at 2.6 µM; AlphaScreen MITF homodimerization, bead proximity signal; O75030; in the data active means inhibition above about 50%;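 further: 0% = vehicle wells with protein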
GPR151 conf act – confirmation of human GPR151 activators | shares compounds with GPR151 ag | GPR151 PathHunter beta-arrestin cells, luminescence, 90 min; % of EA-reagent control over plate median | activation, % at 11.2 µM | 6,700 tested, under 10 active | AID 1508609;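 active means mean percent activation across replicates above the confirmation screen cutoff of 4.91%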
GPR119 ag – activates human GPR119 in a GPR151 counter-screen. activation, % at 11.2 µM. shares compounds with GPR151 ag. GPR119 PathHunter beta-arrestin cells, luminescence, 90 min; 0 = compound-well median, 100 = enzyme-acceptor control. 6,700 compounds, 0.3% hits;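 active means mean percent activation in the counterscreen above 29.09%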;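 further: counterscreen on off-target GPR119 to flag nonselective hits from the GPR151 activator screen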
* hit, by the source's call. Rows were chosen to be rich in hits. Some 3.4% of all compounds tested hit in one or more screens of this group.

Results for O=C(c1ccc(CS(=O)(=O)Cc2ccc(F)cc2)o1)N1CCCCC1 ?
TEAD-YAP inh: -3; GPR151 ag: 5.3*; FBW7 act: 0; MITF inh: 7; GPR151 conf act: 0; GPR119 ag: -8

Results for Cn1c(=O)c2c(ncn2CC(=O)N/N=C/c2cccc(F)c2)n(C)c1=O ?
TEAD-YAP inh: -4; GPR151 ag: 5.6*; FBW7 act: 0; MITF inh: -2; GPR151 conf act: 0; GPR119 ag: -6

Results for CC(=O)c1ccc(NC(=O)COC(=O)c2ccc3c(c2)nc(C)n3-c2ccccc2)cc1 ?
TEAD-YAP inh: -11; GPR151 ag: 7.1*; FBW7 act: 0; MITF inh: 16; GPR151 conf act: 2; GPR119 ag: 12

What do the screens show for `CCN(CC)C(=O)N1CCN(S(=O)(=O)c2cccc([N+](=O)[O-])c2)CC1`?
TEAD-YAP inh: 1; GPR151 ag: 1; FBW7 act: 0; MITF inh: 2

How did O=C(COc1ccc(F)c(Cl)c1)NNC(=S)Nc1ccc2c(c1)OCO2 do in these assays?
TEAD-YAP inh: 1; GPR151 ag: 1; FBW7 act: 0; MITF inh: 2

What do the screens show for `Cc1cc(=O)[nH]c(N2N=C(c3ccc(Br)cc3)CCC2=O)n1`?
TEAD-YAP inh: -5; GPR151 ag: -2; FBW7 act: 0; MITF inh: 8

Results for O=C1c2ccccc2NC(c2ccc3c(c2)OCO3)N1Cc1ccccc1 (centres undefined) ?
TEAD-YAP inh: -6; GPR151 ag: 0; FBW7 act: 0; MITF inh: -1

Results for CCOC(=O)c1c(NC(=O)COc2ccc3c(C)cc(=O)oc3c2)sc2c1CCC(C)C2 (centres undefined) ?
TEAD-YAP inh: 3; GPR151 ag: 5.4*; FBW7 act: 0; MITF inh: -5; GPR151 conf act: 0; GPR119 ag: 10

What do the screens show for `O=C1N[C@H](Cc2ccccc2)C(=O)N2C[C@@H](NCc3ccc4ncccc4c3)C[C@@H]12`?
TEAD-YAP inh: 2; GPR151 ag: 1; FBW7 act: 0; MITF inh: 0

Results for COc1cccc(CN2CCC3(CC2)CC3C(=O)NCc2cccc(C(F)(F)F)c2)c1O (centres undefined) ?
TEAD-YAP inh: -3; GPR151 ag: 5.0*; FBW7 act: 0; MITF inh: -4; GPR151 conf act: 1; GPR119 ag: 13

What do the screens show for `CCOc1ccc(CNC(=O)c2cc(=O)[nH]c3ccccc23)cc1`?
TEAD-YAP inh: -8; GPR151 ag: 5.0*; FBW7 act: 0; MITF inh: 4; GPR151 conf act: -1; GPR119 ag: -7

Results for O=C(O)CCn1c(=O)oc2cc(S(=O)(=O)O)ccc21 ?
TEAD-YAP inh: 5; GPR151 ag: 7.5*; FBW7 act: 0; MITF inh: 5; GPR151 conf act: 2; GPR119 ag: -1

Results for CCOc1ccc(C)cc1S(=O)(=O)n1cnc2ccccc21 ?
TEAD-YAP inh: 46*; GPR151 ag: 5.8*; FBW7 act: 0; MITF inh: 3; GPR151 conf act: 0; GPR119 ag: -4

How did CCOC(=O)N1CCN(c2c(NCc3ccc(Cl)cc3)c(=O)c2=O)CC1 do in these assays?
TEAD-YAP inh: 53*; GPR151 ag: 4.9*; FBW7 act: 0; MITF inh: 2; GPR151 conf act: 0; GPR119 ag: -8

How did c1ccc2c(-c3cnn4c(N5CCOCC5)ccnc34)cccc2c1 do in these assays?
TEAD-YAP inh: -41; GPR151 ag: -1; FBW7 act: 0; MITF inh: -6

How did N#Cc1ccc(NN2C(=O)c3cc(Cl)c(Cl)cc3C2=O)c([N+](=O)[O-])c1 do in these assays?
TEAD-YAP inh: 17; GPR151 ag: 7.0*; FBW7 act: 0; MITF inh: 7; GPR151 conf act: 0; GPR119 ag: -4

How did Oc1ccc(-c2cn3ccccc3n2)cc1O do in these assays?
TEAD-YAP inh: -31; GPR151 ag: -5; FBW7 act: 0; MITF inh: 9

What do the screens show for `CC(=O)/C(Sc1n[nH]c(=O)[nH]c1=O)=C(/C)O`?
TEAD-YAP inh: 4; GPR151 ag: 0; FBW7 act: 0; MITF inh: 1

Assay outcomes deposited in PubChem by The Scripps Research Institute Molecular Screening Center.
